Test results taken from PubChem BioAssay AID624336 (National Center for Advancing Translational Sciences (NCATS), 2012).
Records with an inconclusive call do not appear. Active and inactive are the calls of the source. Calls come from the whole dose curve; as a rule, active = well fitted curve in the direction sought with a large enough effect; inconclusive = small, poorly fitted or top-dose-only effect; inactive = flat fitted curve, though single readings scatter.

Test: Quantitative high throughput screen for delayed death inhibitors of the malarial parasite plastid: Hit Validation with Dd2 at 48 hr using Flow Cytometry
Conditions: P. falciparum Dd2 growth, flow cytometry SYBR/MitoTracker; relative growth, lower = inhibition: at 50 µM (top of the series)
Description: The goal of this screen is to discover new antimalarial compounds that act by inhibiting the development of the apicoplast organelle in the malarial parasite Plasmodium falciparum. Some antibiotics, such as azithromycin and tetracycline, are known to interfere with the apicoplast translational machinery, and have a potent antimalarial effect. […] We developed a cell-based quantitative high throughput screen that leverages this "delayed death" phenotype to enrich for compounds that target the apicoplast. To detect small molecules that cause the delayed death phenotype, erythrocytes infected with firefly luciferase-expressing parasites were incubated with compounds for either one or two generations, corresponding to 48 and 96 hours, respectively. Growth inhibition was detected by a decrease in luciferase activity. Compounds that inhibited parasite growth in the second generation at least five-fold more potently than in the first generation were defined as delayed death inducing. These compounds were selected for confirmatory screening using a flow cytometry based assay. This hit validation assay used the Dd2 cell line and measured at 48 hours. NIH Molecular Libraries Probe Production Network [MLPCN] NIH Chemical Genomics Center [NCGC] MLPCN Grant: R21 NS059500 Assay Provider: David Fidock and Eric Ekland, Columbia University
Test compounds were diluted in 20 microliters of complete media (RPMI 1640 with 0.5% w/v Albumax (GIBCO), 24 mM sodium bicarbonate (Sigma) and 10 ug/mL gentamycin (Gibco)) in clear 384-well plates (Greiner). All liquid handling was conducted using a Bio Tek Precision 2000 pipetting system. Twenty microliters of infected erythrocytes, 0.2% parasitemia (for 48 hour time points) or 0.1% parasitemia (for 96 hour time points) were added to the compound dilutions (1% hematocrit, final concentration; 40 microliters, total culture volume). The assay plates were incubated for 48 hours, or 96 hours, at 37 masculine C in a humidified chamber (Billups- Rothenberg, Del Mar, CA, USA), gassed with 5%CO2/5%O2/ 90%N2. After one generation (48 hours), 5 microliters of culture were harvested and transferred to a second 384 well plate for fluorescent staining. Samples were stained with 30 microliters of 2 x SYBR Green I (Invitrogen) and 150nM MitoTracker Deep Red (Invitrogen) diluted in 0.9% NaCl, 0.2% dextrose (Baxter) supplemented with 2.5% Fetal Calf Serum (Gibco) (saline/FCS). Mature erythrocytes lack nuclei and mitochondria, therefore only parasitized erythrocytes retain the SYBR Green I and MitoTracker Deep Red. After 30 minutes at 37 masculine C, the stained cells were diluted in an additional 60 microliters of saline/FCS. The samples were harvested directly from the 384 well plate using a Hypercyt High Capacity Flow Platform (Intellicyt) paired with a C6 Flow Cytometer (Accuri). The flow cytometry files were analyzed using FlowJo software (FlowJo).

SMILES	Potency	relative growth, lower = inhibition
Brc1cccc(OCCCCN2CCCCC2)c1	2.36 µM (active)	
Cc1ccc(-n2c(-c3ccc(Cl)cc3)c[n+]3c2CCC3)cc1	2.64 µM (active)	
N#Cc1cccc(NC(=O)Cn2c3[n+](c4ccc(C(F)(F)F)cc42)CCCCC3)c1	26.1 µM (active)	
O=C(CNC(=O)C1CCCCC1)OC(C(=O)c1ccccc1)c1ccccc1 (stereo unspecified)	inactive	
Clc1ccc(-c2c[n+](Cc3ccc(Cl)cc3Cl)c3n2CCCCC3)cc1	5.44 µM (active)	
COc1cccc(CN2CCN(c3nc4nonc4nc3N3CCCCC3)CC2=O)c1	14 µM (active)	
CCCc1cc(=O)oc2cc(OC(C)C(=O)NCc3ccccn3)c(Cl)cc12 (stereo unspecified)	20.8 µM (active)	
CC1=Nc2cc(C(=O)N3CCCC3)ccc2Sc2ccc(C)cc21		0.214 (active)
CCOC(=O)c1ccc2c(c1)n(CC)c(/C=C/N(C)c1ccccc1)[n+]2CC	2.08 µM (active)	
CN(C)S(=O)(=O)c1cc(NC(=O)C2=COCCO2)ccc1Cl		1.39 (active)
COc1ccccc1N1CCN(CCC(=O)Nc2ccc(F)cc2)CC1		0.587 (active)
COc1ccc(NC(=S)N2CCC(Cc3ccccc3)CC2)cc1OC	10.8 µM (active)	
CCCCOc1ccc(N2C(N)=NC(N)=NC23CCCCC3)cc1	23 µM (active)	
O=C(Nc1ccccc1N1CCOCC1)c1cccc(S(=O)(=O)N2CCOCC2)c1	14.7 µM (active)	
CCCCN(CCCNC(=O)c1ccc(CS(=O)(=O)c2ccc(OC)cc2)o1)Cc1ccccc1	6.24 µM (active)	
Cc1c(F)c(N2CCNC(C)C2)cc2c1c(=O)c(C(=O)O)cn2C1CC1 (stereo unspecified)	4.14 µM (active)	

SMILES	Potency	relative growth, lower = inhibition
COc1cc(C(C)=O)ccc1OCC(O)CN1CCN(c2cc(C)cc(C)c2)CC1 (stereo unspecified)	inactive	
CCCc1c(CC)c(=N)c2ccccc2n1C		0.187 (active)
COCCNC(=O)c1cccc(OC2CCN(Cc3cccc(SC)c3)CC2)c1	inactive	
CN(C)c1ccc(CN(C(=O)c2ccccc2Br)C2CCS(=O)(=O)C2)cc1 (stereo unspecified)	9.14 µM (active)	
CO[C@@H]1[C@@H](OC2OC(C)C(OC3CC(C)(O)C(OC(=O)CC(C)C)C(C)O3)C(N(C)C)C2O)[C@@H](CC=O)C[C@@H](C)C(=O)/C=C\C2O[C@H]2C[C@@H](C)OC(=O)C[C@H]1OC(C)=O (stereo partly specified)	1.04 µM (active)	
O=C(CSc1ccc(-c2cccnc2)nn1)Nc1ccccc1C(F)(F)F	8.74 µM (active)	
Cc1sc2nc[nH]c(=O)c2c1-c1ccc(Cl)cc1	31.7 µM (active)	
CCCCN(CCCNC(=O)C1CCN(C(=O)c2cc3sccc3n2C)CC1)Cc1ccccc1	3.62 µM (active)	
CCOc1ccc(S(=O)(=O)Nc2cc(S(=O)(=O)N(CC)CC)ccc2N2CCCC2)cc1		0.264 (active)
CCOc1ccc(NC(=O)C[n+]2ccc(N(C)C)cc2)cc1	2.57 µM (active)	
COc1ccc2c(ccc[n+]2CC(=O)c2ccccc2)c1	7 µM (active)	
c1csc(CNc2ncnc3nc[nH]c23)c1	inactive	
Cc1ccc(S(=O)(=O)Nc2ccc(C(=O)Nc3ccncc3)cc2)cc1		0.257 (active)
Cc1ccc(CN2CCC(n3nccc3NC(=O)c3ccccc3C)CC2)o1	2.38 µM (active)	
CCC(=O)OC1C(N(C)C)CC(C)O[C@H]1O[C@H]1[C@H](C)[C@@H](O[C@H]2CC(OC)[C@@H](O)C(C)O2)[C@H](C)C(=O)O[C@@H](CC)[C@](C)(O)[C@@H](O)[C@H](C)C(=O)[C@@H](C)C[C@]1(C)O (stereo partly specified)	34.1 µM (active)	
